This is part of a sample that, as a whole, favours compounds with a hit. Of some 83,000 tested, about 20% had one in any assay.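 Percent growth is the endpoint: 0 to 100 indicates growth inhibition (40 means 60% inhibition), 0 means no net growth, and negative values indicate cell death.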 Values without a mark were called inactive. Active and inactive are the calls of the source. The calls were made as follows: active = growth percent below 10; inactive = the rest.

The assay concerns HL-60(TB) leukemia. Description: NCI-60 one-dose screen, 48 h (100 = growth as untreated, 0 = no growth, -100 = all killed). As to conditions: 10 µM unless noted.
As for `CCCCC(=O)c1ccc(OC)cc1`, the growth was 92.6%.
Under `CSC(SC)=C(C#N)c1nc2ccccc2s1` stands 44.6%; under `CCCCCc1ccc(S(=O)(=O)Nc2ccc3nc(N)oc3c2)cc1`, 28.9%.
In the case of `Cc1cc(N2CCOCC2)nc(NCc2cc(Nc3ccnc4cc(Cl)ccc34)ccc2F)n1`, the growth was -54.2% (active).
In the case of `C#C[C@@]1(O)[C@@H](CO)O[C@@H](n2cc(Br)c3c(Cl)ccnc32)[C@@H]1O`, the growth is -46.5% (active).
As to `COc1cc(/C=C2\C(=O)ON=C2C)cc(OC)c1OC`, the growth is 98.1%.
As to `CCC(=O)Oc1c(C)cc(O)c2ccccc12`, the growth is 68.8%.
To `CNc1ccccc1C(N)=O` belongs 114%.
As to `CCCCCCCC/C=C\CCCCCCCCOc1cccc(CC(=O)NCC[N+]2(C)CCCCC2)c1`, the growth was 28%.
Take `Cc1[nH]nc2ccc3nc(-c4ccc5[nH]ncc5c4)c4c(c3c12)CCCC4`: the growth is -15.5% (active).
As for `CN(C)CCOC(=O)Nc1ccc(Cc2ccc(NC(=O)OCCN(C)C)cc2)cc1`, the growth is 52.8% [100 µM].
`CC(C)CCSC1=CC(=O)c2ccccc2C1=O`: the growth was 13.3%.
Under `Cc1csc(-c2ccc3c(c2)COC3(CCCN(C)C)c2ccc(F)cc2)c1` (stereo unspecified) stands -47.9% (active); under `C/C=C(\C)C(=O)N[C@H]1CC[C@]2(C)C3CC[C@@]4(C)C(CC[C@@H]4C(C)N(C)C)C3CCC2[C@H]1OC(C)=O` (stereo partly specified), 18.2%.
For the compound `COc1cccc(/C(C#N)=C/c2nc3c(N4CCOCC4)nc(Cl)nc3n2C)c1`, the growth is -32% (active).
Take `O=C(Cc1ccccc1Nc1c(Cl)cccc1Cl)NN1C(=O)/C(=C/c2ccc(Br)cc2)SC1=S`: the growth is 101%.

For the origin of these results see PubChem BioAssay (NCI).
